Only some compounds are listed: those with a hit (about 19% of all), similar ones and a draw of the others.
ELG1 DNA repair: ELG1-dependent DNA repair inhibition | HEK293T ELG1-luciferase reporter, luminescence, 16 h; DNA damage induced by 5-fluorouridine | Potency, µM (top dose mostly 46.1 µM), for the others: top-dose activity change, negative = inhibition, hits mostly inhibitors | 2.3% of 330,000 active; further: potency means the concentration at half of the fitted maximal effect; nearly all actives have a fitted effect of over 55% in size
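HEK293T cells expressing luciferase-tagged ELG1 (2,000/well) received 5-Fluorouridine plus compound or DMSO for 16 hr at 37 °C. Luciferase was read by ONE-Glo luminescence after 30 min at room temperature.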
TDP1 inh: inhibitors of human tyrosyl-DNA phosphodiesterase TDP1; Potency, µM (series often up to 130 µM), inactives show at the highest dose activity change, negative = inhibition, actives largely listed as inhibitors; Q9NUW8; recombinant TDP1, AlphaScreen DNA substrate cleavage; 0.28% of 350,000 active; further: potency means the concentration at half of the fitted maximal effect; nearly all actives have a fitted effect of over 40% in size
Target sequence (Q9NUW8 whole entry, looked up): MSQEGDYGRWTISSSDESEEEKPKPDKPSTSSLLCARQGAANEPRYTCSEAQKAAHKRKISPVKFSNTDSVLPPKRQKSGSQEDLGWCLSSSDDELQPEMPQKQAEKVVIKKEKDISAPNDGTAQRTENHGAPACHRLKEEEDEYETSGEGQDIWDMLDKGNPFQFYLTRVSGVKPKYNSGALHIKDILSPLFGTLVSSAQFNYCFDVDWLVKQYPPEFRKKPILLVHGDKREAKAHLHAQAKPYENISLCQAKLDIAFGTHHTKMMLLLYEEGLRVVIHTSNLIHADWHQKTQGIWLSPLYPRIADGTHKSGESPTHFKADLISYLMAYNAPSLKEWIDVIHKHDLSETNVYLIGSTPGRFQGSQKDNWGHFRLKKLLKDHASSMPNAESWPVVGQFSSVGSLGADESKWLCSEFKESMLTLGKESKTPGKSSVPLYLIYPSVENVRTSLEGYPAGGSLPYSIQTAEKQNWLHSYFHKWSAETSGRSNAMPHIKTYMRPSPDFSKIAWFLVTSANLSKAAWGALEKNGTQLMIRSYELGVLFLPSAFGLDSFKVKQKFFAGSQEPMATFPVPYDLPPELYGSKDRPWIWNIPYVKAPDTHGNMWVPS
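E. coli-derived human Tdp1, 1 nM final. Cpd preinc 15 min RT; substrate 15 nM final, 5 min RT; AS bead mix 10 ug/ml final, 10 min RT. Signal loss = tyrosine-FITC cleavage. No-enzyme wells = max signal.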
TDP1 cell noCPT: qHTS for Inhibitors of human tyrosyl-DNA phosphodiesterase 1 (TDP1): qHTS in cells in absence of CPT; DT40 Tdp1-/- hTDP1 cells, no CPT, ATP luminescence, 48 h; Potency, µM (titrated, usually from 46.2 µM), without a hit: top-dose activity change, negative = growth inhibition, usual class: inhibitors; 15% of 420,000 active; further: potency means the concentration at half of the fitted maximal effect; nearly all actives have a fitted effect of over 55% in size
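Readout: luminescence from CellTiter-Glo after 30 min in the dark at RT. Cells: DT40 Tdp1-/- with stable hTDP1, 400/well. Exposure: compounds alone, ≥48 hr, 37 °C.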
Giardia kill: kills Giardia lamblia | Giardia lamblia trophozoite viability | activity change, % at 7.66 µM, hits read low | 0.15% of 340,000 active | AID 540267; in the data active means activity change below about -80%; inconclusive means between about -30% and that limit;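 further: parasites exposed to compound for two days anaerobically before the ATP read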
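Anaerobic 48 hrs incubation at 37 deg C of 100 trophozoites/well with test compounds; ATPLite 1-Step luminescence, 15-30 min RT, reports cellular ATP as viability.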
IL1B secr inh: inhibitors of inflammasome signaling (IL-1 beta secretion). 4.7% of 360,000 active. THP-1 LPS/ATP IL-1B secretion, AlphaLISA, 16 h; active compounds read low. activity change, % at 57.5 µM; in the data active means activity change below about -50%; inconclusive means mostly about -30% to -49%
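THP-1 cells pretreated 1 hr with compounds (up to 57.5 uM final), then stimulated with LPS (250 ng/mL final) plus ATP (1.25 mM final); secreted IL-1B measured by AlphaLISA after 16 hr, decreased signal indicating inhibition.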
TDP1 cell CPT: DT40-hTDP1 cell growth loss with CPT | 12% of 420,000 active | AID 686979 | Potency, µM (top dose mostly 46.2 µM), for inactives: top-dose activity change, negative = growth inhibition, actives largely listed as inhibitors | chicken DT40 Tdp1-/-;hTDP1 cells + 20 nM CPT, ATP luminescence, 48 h; further: potency means the concentration at half of the fitted maximal effect; nearly all actives have a fitted effect of over 55% in size
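Chicken DT40 Tdp1-/- cells stably complemented with human TDP1 were seeded at 400 cells/well in medium containing 20 nM camptothecin, exposed to pin-transferred compounds, and grown at 37 °C for at least 48 hr. Viability was read as ATP luminescence.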
An asterisk follows results filed as active. Unless noted, the call rests on the fitted dose curve; in most records, active means well fitted curve in the direction sought with a large enough effect; inconclusive means small, poorly fitted or top-dose-only effect, or another doubt; inactive means no such curve, though single readings can be large; an effect the other way counts as inactive or inconclusive. On the % scale 0 is the no-effect control and ±100 the full control effect.

What do the screens show for `Cc1c(CC(=O)NCCc2ccc(Cl)cc2)c(=O)oc2c(C)c3occ(C(C)(C)C)c3cc12`?
TDP1 inh: 7%; TDP1 cell noCPT: 21µM*; TDP1 cell CPT: inconclusive

What do the screens show for `Cc1cccc(-n2c(C)nc3cc(C(=O)NCc4ccc5c(c4)OCO5)ccc32)c1`?
ELG1 DNA repair: inconclusive; TDP1 inh: 3%; TDP1 cell noCPT: -26%; Giardia kill: 18; IL1B secr inh: inconclusive; TDP1 cell CPT: -4%

What do the screens show for `CCC(NC(=O)C1CCCO1)c1ccccc1` (stereo not drawn)?
ELG1 DNA repair: -2%; TDP1 inh: 2.2µM*; TDP1 cell noCPT: inconclusive; Giardia kill: 9; IL1B secr inh: 12; TDP1 cell CPT: -17%

How did CN(c1nc2ccccc2nc1Cl)S(=O)(=O)c1ccccc1 do in these assays?
ELG1 DNA repair: inconclusive; TDP1 cell noCPT: 23µM*; Giardia kill: 5; IL1B secr inh: -6; TDP1 cell CPT: inconclusive

How did Cn1nc(C(C)(C)C)cc1N1C(=O)CCC1(C)C(=O)NCc1ccccc1 (stereo not drawn) do in these assays?
TDP1 cell noCPT: 4%; IL1B secr inh: 7; TDP1 cell CPT: -2%

What do the screens show for `O=C(NCc1ccco1)c1ccc2c(c1)N(Cc1cccc(Cl)c1)C(=O)c1ccccc1S2(=O)=O`?
TDP1 inh: 4%; TDP1 cell noCPT: inconclusive; TDP1 cell CPT: inconclusive

Results for Cc1cccc(CSc2nnc3[nH]c(=O)cc(-c4ccccc4)n23)c1 ?
TDP1 inh: 3%; TDP1 cell noCPT: -12%; TDP1 cell CPT: 2%

How did COc1cccc(Cn2c(-c3nonc3N)nc3ccccc32)c1 do in these assays?
ELG1 DNA repair: 22%; TDP1 inh: 5%; TDP1 cell noCPT: 2.9µM*; Giardia kill: inconclusive; IL1B secr inh: 50; TDP1 cell CPT: 2.9µM*

What do the screens show for `COc1ccc(NC(=O)C2Cc3c(-c4ccc5c(c4)OCO5)ccnc3O2)cc1OC` (stereo not drawn)?
TDP1 cell noCPT: 8.2µM*; IL1B secr inh: -7; TDP1 cell CPT: 9.2µM*

Results for COc1ccc(Cl)cc1NC(=O)C1CSC(c2ccncc2)=N1 (stereo not drawn) ?
ELG1 DNA repair: -8%; TDP1 inh: -7%; TDP1 cell noCPT: inconclusive; Giardia kill: 1; IL1B secr inh: -3; TDP1 cell CPT: 21µM*

What do the screens show for `COc1ccc(C2CC(c3cccs3)=NN2C(=O)CSc2nc(=O)n3cc(C)ccc3n2)cc1` (stereo not drawn)?
ELG1 DNA repair: -16%; TDP1 inh: 1%; TDP1 cell noCPT: -19%; Giardia kill: 3; IL1B secr inh: -16; TDP1 cell CPT: -8%

How did Cc1cc2nc(-c3ccccc3Br)n(/C=C(\c3ccccc3)n3c(=O)[nH]c4ccccc43)c2cc1C do in these assays?
TDP1 cell noCPT: 23µM*; IL1B secr inh: -1; TDP1 cell CPT: 16µM*

Results for CC1=NN(c2ccccc2)C(=O)/C1=C/c1cccc(C)c1 ?
ELG1 DNA repair: 3%; TDP1 cell noCPT: inconclusive; Giardia kill: 5; IL1B secr inh: -5; TDP1 cell CPT: inconclusive

How did CCOc1ccc2[nH]c3nc(SCC(=O)NC4CC4)nnc3c2c1 do in these assays?
ELG1 DNA repair: 1%; TDP1 inh: 3%; TDP1 cell noCPT: inconclusive; Giardia kill: inconclusive; IL1B secr inh: 55; TDP1 cell CPT: inconclusive

Results for CCCCCCOc1ccc(/C=c2\s/c(=C(/C#N)C(=O)NCc3ccco3)n(-c3ccccc3)c2=O)cc1 ?
ELG1 DNA repair: 13%; TDP1 inh: 6%; TDP1 cell noCPT: 6.5µM*; Giardia kill: 0; IL1B secr inh: 8; TDP1 cell CPT: 2.9µM*

High-throughput results deposited in PubChem by National Center for Advancing Translational Sciences (NCATS).
